Compound activity from PubChem.
Most compounds without a hit are left out; they make up all but 28% or so of the library.
CD11b adhes inh – inhibitors of human CD11b/CD18 binding to fibrinogen. P05107+P11215. K562 CD11b/CD18 adhesion to fibrinogen, ATPlite luminescence; Mn2+ added to activate the integrin. inhibition, % at 10 µM. actives 0.54% (n = 93,000);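 active = primary inhibition of 50% or more at 10 µM, then 40% or more on retest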
CYP2C19 activ – increases human CYP2C19 enzyme activity; recombinant CYP2C19, luciferin-H EGE luminescence; hits give high values; 0 = fully inhibited enzyme, 1 = untreated enzyme; 96,000 tested, under 10 active; AID 1025; P33261; activation factor at 5 µM;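 active = activation factor of at least 2 at 5 µM in the primary screen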;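 note: 0 = wells with 2.5 mM tranylcypromine and 1 = vehicle-only wells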
CYP2C9 activ – increases human cytochrome P450 2C9 activity; actives 1.4% (n = 96,000); recombinant CYP2C9, luciferin-H conversion, luminescence; hits give high values; factor 1 = untreated enzyme, 0 = blocked; activation factor at 5 µM;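 active = activation factor of 2 or more for CYP2C9 at a 5 µM dose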;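 note: 0 = sulfaphenazole-blocked wells and 1 = vehicle-only wells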
Target sequence (P11712 whole entry, looked up): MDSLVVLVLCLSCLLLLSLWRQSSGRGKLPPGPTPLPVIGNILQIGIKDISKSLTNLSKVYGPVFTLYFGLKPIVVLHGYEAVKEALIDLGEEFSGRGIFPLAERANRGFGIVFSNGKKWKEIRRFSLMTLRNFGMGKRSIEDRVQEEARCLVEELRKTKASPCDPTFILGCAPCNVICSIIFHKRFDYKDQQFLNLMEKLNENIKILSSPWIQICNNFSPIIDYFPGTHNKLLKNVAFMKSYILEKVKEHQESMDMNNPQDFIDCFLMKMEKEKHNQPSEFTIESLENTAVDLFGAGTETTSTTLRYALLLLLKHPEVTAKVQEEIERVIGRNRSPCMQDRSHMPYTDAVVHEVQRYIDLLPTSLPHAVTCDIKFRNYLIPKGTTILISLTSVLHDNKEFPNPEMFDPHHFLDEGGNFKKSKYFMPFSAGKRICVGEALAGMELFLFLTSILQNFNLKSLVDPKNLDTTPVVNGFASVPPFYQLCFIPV
Mac1 fbg enh – CD11b/CD18-fibrinogen binding enhancement; K562 CD11b/CD18 adhesion to fibrinogen, ATPlite luminescence; activation, % at 10 µM; P05107+P11215; actives 0.07% (n = 93,000);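 active = 10 µM primary screen giving 50% or more activity, confirmed by 40% or more on retest at that dose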
CYP2C19 inh – inhibitors of human CYP2C19. CYP2C19 Supersomes, luciferin-H EGE luminescence, 30 min. inhibition, % at 5 µM. P33261. actives 21% (n = 96,000);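 active = CYP2C19 inhibition above a set limit at 5 µM in the primary screen, cut at about 50% in these data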;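 note: plate controls were negative control wells for no effect and 2.5 mM tranylcypromine positive control for full effect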
CYP2C9 inhib – inhibitors of human CYP2C9 | CYP2C9 Supersomes, luciferin-H conversion, luminescence | actives 20% (n = 96,000) | inhibition, % at 5 µM | P11712 | AID 777;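 active = blocking of liver enzyme CYP2C9 beyond about 50% at 5 µM, limit read from the data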
Starred values were filed as active, the others as inactive; x = no result shown.

SMILES	CD11b adhes inh	CYP2C19 activ	CYP2C9 activ	Mac1 fbg enh	CYP2C19 inh	CYP2C9 inhib
Cc1ccc(S(=O)(=O)Oc2ccc3c(c2)O/C(=C\c2cccnc2)C3=O)cc1	-36.4	0.3	0.1	-3.3	72.5*	91.1*
CCOCCCNc1ncc2c(n1)CC(c1ccc(C)cc1)CC2=O (centres undefined)	-16.0	0.6	0.4	-5.6	41.0	58.8*
Cc1nc(SCC(=O)c2cccc([N+](=O)[O-])c2)n[nH]1	0.6	0.6	1	-7.0	38.9	4.5
COc1ccc(-n2nnnc2SCC(=O)NCc2ccco2)cc1OC	-1.3	0.8	2.2*	-1.2	19.0	-123.8
CCN(CC(=O)Nc1cc(C)nn1-c1nc(C)cc(C)n1)Cc1ccccc1	9.4	0.3	0.2	-1.6	69.2*	82.7*
Clc1ccc(-c2nc(NCCN3CCOCC3)c3ccccc3n2)cc1	2.1	0.8	0.5	-4.7	20.0	50.4*
CN1CC(=O)NC1=NC(=O)C12CC3CC(CC(C3)C1)C2	-12.3	0.9	0.9	-0.3	10.8	10.1
Cc1ccc(NC(=O)/C(=C\c2cccc([N+](=O)[O-])c2)NC(=O)c2cccs2)cc1	x	0.9	0.9	x	6.4	14.9
c1cn2cc(-c3ccc4c(c3)OCO4)nc2s1	18.6	0.9	0.9	-2.3	13.3	9.6
CC(C)c1ccc(S(=O)(=O)N2CCN(CC(=O)Nc3ccc4c(c3)OCO4)CC2)cc1	-5.6	0.9	0.8	2.0	11.8	18.7
O=C1OCC(c2ccccc2)=C1c1ccc(S(=O)(=O)N2CCOCC2)s1	-1.3	0.9	0.8	-4.3	10.1	24.1
CCOCCn1c(SCc2ccc(C)cc2)nc2c1c(=O)[nH]c(=O)n2C	-8.4	0.3	0.7	2.5	69.5*	34.3
CCCN1CCC(N2CCN(c3cccc(C(F)(F)F)c3)CC2)CC1	9.0	1	1.1	-4.6	-0.5	-7.8
CCOC(=O)N1CCN(S(=O)(=O)c2ccc(OCC)c(C)c2)CC1	-5.8	0	1.7	5.9	95.6*	-66.4
COc1ccccc1CN(C)C(=O)c1ccc2c(c1)NC(=O)CS2	1.1	0.1	1.9	-4.4	92.7*	-94.4
CCOc1cc(S(=O)(=O)Nc2ccc(Cl)cn2)ccc1F	6.8	0.7	0	2.1	28.7	95.8*
O=[N+]([O-])c1cccc(CN(CCO)Cc2ccccc2)c1	0.9	0.6	0.6	-1.4	40.7	36.1
CCN(CC)c1ccc(-c2nc3cnccc3n2C)cc1	5.1	0.1	0.1	0.9	90.3*	91.8*
COc1ccc(C(c2nnnn2Cc2ccc(F)cc2)N2CCN(c3ccc(OC)cc3)CC2)cc1 (centres undefined)	-6.7	0.6	0.5	-4.7	37.6	49.8
Cn1cc(SCC(=O)O)c2ccccc21	-4.2	1	1	2.2	3.1	3.0
Cc1c(C(=O)OCC2CCCO2)[nH]c2c1C(=O)CC(c1ccc(N(C)C)cc1)C2 (centres undefined)	12.5	0.8	0.1	-3.0	20.7	91.8*
Cc1cnc(C(=O)OCC(=O)Nc2oc(-c3ccccc3)c(-c3ccccc3)c2C#N)cn1	13.6	0.9	0.4	4.8	10.4	62.2*
N#Cc1c(NC(=O)CSc2ccccn2)oc(-c2ccccc2)c1-c1ccccc1	9.0	1.2	0.1	-1.9	-17.0	85.7*
COc1ccc2c(c1)c1nc3ccccc3nc1n2Cc1ccc(OC)c(OC)c1	-8.7	x	x	57.3	x	x
COc1ccc(CNC(=O)CN(Cc2ccccc2)C(=O)c2csnn2)cc1	-8.3	0.7	0.7	3.1	31.8	25.5
SMILES	CD11b adhes inh	CYP2C19 activ	CYP2C9 activ	Mac1 fbg enh	CYP2C19 inh	CYP2C9 inhib
CCCCOc1ccc(/C=c2\sc3ncnn3c2=O)cc1	26.7	1	0.9	-3.7	-1.6	10.5
CCSc1ncc(Cl)c(C(=O)Nc2ccc(S(=O)(=O)Nc3onc(C)c3C)cc2)n1	-47.1	1	0.4	6.4	-3.5	57.5*
C=CCN=C(NC#N)SCc1ccccc1Cl	0.3	0.1	0.8	2.4	89.4*	20.1
CC(C)C(C)NC(=O)COc1ccc(-c2ccccc2)cc1 (centres undefined)	0.5	0.8	0.1	-3.9	18.0	87.2*
O=C(CSCc1ccc(Br)cc1)Nc1ccc(S(=O)(=O)N2CCOCC2)cc1	11.4	0.8	0.5	1.4	15.0	45.3
CCc1ccc(/C=C2\Oc3cc(OS(C)(=O)=O)ccc3C2=O)cc1	-1.1	x	x	-2.2	x	x
O=C(c1ccc(Br)s1)N1CCCC1	-3.6	0.7	1.2	-7.1	34.1	-18.0
COCCCNC(=O)c1ccc(CS(=O)(=O)c2ccc(OC)cc2)o1	-8.9	1.1	1	-0.7	-10.9	4.4
O=C(CCC(=O)c1ccc(F)cc1)Nc1cc(Cl)cc(Cl)c1	x	0.5	0.5	x	52.2*	46.3
CC1(C)CC(=O)C/C(=N/NC(=O)CCCOc2ccc(Cl)cc2Cl)C1	x	1	0.8	x	3.4	18.8
COc1ccc(C(=O)NC(C)c2nnc(SCC(=O)Nc3nc(C)cs3)n2C)cc1 (centres undefined)	-6.3	0.9	0.9	-1.8	11.2	11.7
COc1ccc(CC(=O)Nc2cccc(-c3nnc(-c4cccc(C)c4)o3)c2)cc1OC	97.7	0	0.1	-8.1	98.4*	88.3*
CC(=O)C1=C(O)C(=O)N(CCCn2ccnc2)C1c1ccc(C)cc1 (centres undefined)	x	0.4	0.5	x	59.7*	46.6
C=CCC1(C#N)C(SC)=NC2=C(C(=O)CC(C)(C)C2)C1c1ccc(Br)cc1 (centres undefined)	14.2	x	x	-2.3	x	x
CC1CCc2c(sc3nc(CN4CCOCC4)nc(NS(=O)(=O)c4cccc([N+](=O)[O-])c4)c23)C1 (centres undefined)	67.3*	0.7	0.2	-6.4	26.3	84.1*
O=C(C1=C(O)C(=O)N(c2ncccn2)C1c1ccc(Cl)c(Cl)c1)c1ccco1 (centres undefined)	-2.3	0.9	0.6	-1.9	7.5	36.6
COc1cc(C(=O)N(Cc2cc3cc(C)ccc3[nH]c2=O)CC2CCCO2)cc(OC)c1OC (centres undefined)	1.9	0.6	0.4	-4.5	35.1	63.2*
Cc1ccc(S(=O)(=O)NCC2CCC(C(=O)NCCCN3CCOCC3)CC2)cc1 (centres undefined)	-36.3	1	1	-0.8	-1.7	1.9
COc1cccc(CSc2nc3sc(C)c(C)c3c(=O)n2Cc2ccco2)c1	-14.2	0.4	0.2	-3.8	56.2*	78.0*
CCOC(=O)N1CCN(S(=O)(=O)c2cc(OCC(=O)NC3CCCCC3)c(C)cc2Cl)CC1	0.0	0.5	0.4	-1.1	53.7*	62.0*
O=C(O)c1ccc(CNCc2c(Cl)cccc2Cl)cc1	-6.3	1.1	1.1	0.7	-14.7	-15.0
CC(=O)NC(N1CCCCC1)C(F)(F)C(F)(F)C(F)(F)C(F)F (centres undefined)	-3.2	0	0.3	-2.7	98.8*	65.0*
O=C(CN1C(=O)NC2(CCOc3ccccc32)C1=O)Nc1ccc2c(c1)OCCO2 (centres undefined)	-24.7	1	0.5	-1.7	3.8	50.1*
CCOC(=O)c1c(C)nc(C)c(C(=O)OCC)c1-c1ccc(Br)cc1	-10.9	x	x	-0.8	x	x
